IEC-6 cytotox: cytotoxicity in IEC-6 intestinal epithelial cells, primary screen, cytotoxicity control for KLF5 inhibitor project, cell-based, luminescence | IEC-6 cytotoxicity, luminescence viability | inhibition, % at 5 µM | hit rate 0.78% among 290,000; in the data active = inhibition above about 22%
BaF3 tox: parental Ba/F3 cell viability inhibition, counter-screen for JAK2V617F inhibitor project, murine pro-B, CellTiter-Glo luminescence | inhibition, % at 5.6 µM | hit rate 1.1% among 220,000 | CellTiter-Glo ATP luminescence;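 active = inhibition above a per-campaign cutoff, the mean inhibition of all tested compounds plus 3 SD, cut at about 27% in these data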
KLF5 inhibitor: KLF5 expression inhibitors, primary screen, DLD-1 cells, luminescence | DLD-1 KLF5 promoter-luciferase reporter | inhibition, % at 5 µM | hit rate 0.23% among 290,000 | AID 1700, 2009;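 active = inhibition above a per-plate limit of that plate's mean compound inhibition plus 3 SD, cut at about 60% in these data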;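 also: higher means less KLF5 promoter-driven luciferase light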
aSyn UTR inh: MLPCN primary screen, SNCA 5' untranslated region | hit rate 0.82% among 300,000 | inhibition, % (tested at 7.5 µM) | AID 1813, 2009 | alpha-synuclein 5'UTR reporter, inhibitor activity; in the data active = inhibition above about 60%;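 also: H4 neuroglioblastoma cells stably carrying SNCA 5'UTR luciferase fusion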
APP 5UTR inh: inhibitors of APP translation via 5'UTR reporter, primary screen, APP 5'UTR luciferase, SH-SY5Y cells. hit rate 0.82% among 190,000. AID 1285, 2008. SH-SY5Y APP 5'UTR-luciferase reporter, luminescence. inhibition, % at 2 µM;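 active = inhibition above a set limit, derived from the sample mean plus 3 SD, cut at about 45% in these data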
Ba/F3 V617F tox: reduced viability of JAK2V617F-dependent Ba/F3 cells, primary screen, JAK2V617F inhibitor project, cell-based, Ba/F3 EpoR-JAK2V617F, luminescence. ATP luminescence. inhibition, % at 5.6 µM. hit rate 1.1% among 220,000;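 active = inhibition above the campaign mean plus 3 SD over all tested compounds, cut at about 24% in these data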;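 also: cytokine-independent growth of Ba/F3 cells driven by EpoR plus mutant JAK2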
Of the large screens only hits and unclear results are named; the others gave an inactive call. Only some compounds are listed: those with a hit (about 2.2% of all), similar ones and a draw of the others.

COc1ccc(-c2cc3nc[nH]c(=O)c3s2)cc1	none
CC(C)(C)NC(=O)NC(=O)CN1CCN(C(c2ccccc2)c2ccccc2)CC1	none
CC[n+]1ccc(/C=C2\Sc3ccccc3N2CCCS(=O)(=O)[O-])c2ccccc21	none
O=C(Nc1cccc(-c2nc3ccccc3o2)c1)c1ccc(N2C(=O)C3C4C=CC(C4)C3C2=O)cc1 (stereo unspecified)	aSyn UTR inh 88.3
COCCNC(=O)CN1N=C(c2ccc(OC)cc2)CCC1=O	none (no result: BaF3 tox, APP 5UTR inh, Ba/F3 V617F tox)
Cc1cc[n+](C2=C([O-])c3ccccc3C(=O)/C2=N\S(=O)(=O)c2cccs2)cc1C	aSyn UTR inh 73.8
Cc1cccc([C@@H]2[C@@H]3C(=O)N(Cc4ccccc4)C(=O)[C@@H]3[C@]3(Cc4ccccc4)C(=O)N(c4cccc(F)c4)C(=O)N23)c1	none (no result: IEC-6 cytotox, BaF3 tox, KLF5 inhibitor, APP 5UTR inh, Ba/F3 V617F tox)
CN(C)CC[n+]1ccc(C(=O)c2ccccc2)cc1	none (no result: BaF3 tox, APP 5UTR inh, Ba/F3 V617F tox)
COc1cc(C(=O)N/N=C/c2ccc(OC(=O)N3CCOCC3)cc2)cc(OC)c1OC	APP 5UTR inh 60.8
CNC(=O)c1c(NC(=O)c2cc(-c3cc(C)c(C)cc3O)n[nH]2)sc2c1CCCC2	none (no result: APP 5UTR inh)
COc1cccc(Oc2nc(N)ncc2[N+](=O)[O-])c1	none (no result: BaF3 tox, APP 5UTR inh, Ba/F3 V617F tox)
Cc1ccc(N(CC(=O)NCc2ccccn2)S(=O)(=O)c2ccccc2)cc1C	none (no result: BaF3 tox, APP 5UTR inh, Ba/F3 V617F tox)
CC(=O)Nc1ccc(NC(=O)CN(c2cccc([N+](=O)[O-])c2)S(C)(=O)=O)cc1	aSyn UTR inh 69
COc1cccc2cc(CC(=O)c3ccccc3)c(=O)oc12	none (no result: BaF3 tox, APP 5UTR inh, Ba/F3 V617F tox)
CCCCNC(=S)NCC(c1ccccc1)c1c[nH]c2ccccc12 (stereo unspecified)	none (no result: BaF3 tox, APP 5UTR inh, Ba/F3 V617F tox)
CCCCCCOC(=O)C[N+](C)(C)CCOC1CC2CCC1(C)C2(C)C (stereo unspecified)	BaF3 tox 80, Ba/F3 V617F tox 89
Oc1ccc(O)c(/C(=N/Nc2ccccc2)c2ccccc2)c1	none (no result: BaF3 tox, APP 5UTR inh, Ba/F3 V617F tox)
Cc1ccc(C(=O)NC(=S)Nc2ccc(-c3cc4ccccc4oc3=O)cc2)c(C)c1	aSyn UTR inh 88 (no result: APP 5UTR inh)
CNc1nc(SCC(=O)Nc2ccccc2)nc(N2CCOCC2)n1	none (no result: BaF3 tox, APP 5UTR inh, Ba/F3 V617F tox)
COc1ccc(Nc2nc(N)c([N+](=O)[O-])c(NC3CCCCC3)n2)cc1	aSyn UTR inh 62 (no result: BaF3 tox, APP 5UTR inh, Ba/F3 V617F tox)
CCN(Cc1ccccc1)S(=O)(=O)c1ccc(C(=O)Nc2nnc(-c3ccccc3OC)o2)cc1	aSyn UTR inh 67
CCC(=O)N1CCc2cc(S(=O)(=O)CCC(=O)Nc3ccc(CC)cc3)ccc21	BaF3 tox 93.3
COc1ccc(-c2noc(CCC(=O)NCc3cccnc3)n2)cc1	none
COC(=O)CCCNC(=O)CCc1nnc(-c2ccc(-c3ccccc3)cc2)o1	aSyn UTR inh 76.9 (no result: BaF3 tox, APP 5UTR inh, Ba/F3 V617F tox)
CCCn1c(Oc2ccccc2)nc2c1c(=O)n(C)c(=O)n2C	none (no result: BaF3 tox, APP 5UTR inh, Ba/F3 V617F tox)
Cc1ccc2nc(SCC(=O)NC(=O)NCc3ccco3)[nH]c2c1	none
CCCCNc1nc2c(c(=O)n(C)c(=O)n2C)n1CCC	none (no result: IEC-6 cytotox, BaF3 tox, KLF5 inhibitor, APP 5UTR inh, Ba/F3 V617F tox)
O=C(NNC(=O)C1CCN(c2ncccn2)CC1)c1ccc(Cl)cc1	BaF3 tox 90
Cc1[nH]n(-c2nc(-c3ccc(Cl)cc3)cs2)c(=O)c1N=Nc1ccc(O)cc1	APP 5UTR inh 53.5
COc1ccc2c(c1)CC(C(=O)Nc1ccc(Cl)cc1)/C(=N/O)O2 (stereo unspecified)	none (no result: BaF3 tox, APP 5UTR inh, Ba/F3 V617F tox)
COc1cc(NC(=O)Cn2ncc(Cl)c(Cl)c2=O)c(C)cc1[N+](=O)[O-]	BaF3 tox 73, aSyn UTR inh 121, APP 5UTR inh 95, Ba/F3 V617F tox 74
COc1ccc(-c2noc(CNC(=O)c3ccoc3C)n2)cc1OC	none (no result: BaF3 tox, APP 5UTR inh, Ba/F3 V617F tox)
COc1ccc(CNC[C@@H](CCCCN(C)Cc2ccc(OC)cc2)N2C[C@H](c3ccccc3)N(CCc3ccc(Cl)c(Cl)c3)C(=O)C2=O)cc1	aSyn UTR inh 92
O=C(CSc1n[nH]c(-c2ccccn2)n1)Nc1cccc(Cl)c1	aSyn UTR inh 86 (no result: BaF3 tox, APP 5UTR inh, Ba/F3 V617F tox)
COc1ccc(/C=C2/C(=O)OCc3cc(OC)c(OC)cc32)cc1	IEC-6 cytotox 26, BaF3 tox 28, APP 5UTR inh 82, Ba/F3 V617F tox 57
C/C(=N\NC(=O)c1nnn(-c2nonc2N)c1-c1ccc2c(c1)OCO2)c1ccccc1	none (no result: BaF3 tox, APP 5UTR inh, Ba/F3 V617F tox)
Cc1ccc(NC(=O)/C=C/c2ccc([N+](=O)[O-])s2)c(C)c1	APP 5UTR inh 93.3
Oc1ccc(CN2CCCCC2)c2cccnc12	BaF3 tox 62, aSyn UTR inh inconclusive, APP 5UTR inh 88, Ba/F3 V617F tox 86
CC(=O)n1cc(-c2ccncc2)c2ccccc21	APP 5UTR inh 46
NC(=O)c1cc(Br)cc(C2CCCCC2)c1O	aSyn UTR inh 87 (no result: APP 5UTR inh)

Compound activity: PubChem BioAssay, several laboratories
